This is a sample that favours compounds with a hit; in the whole collection about 18% have one here.
DT40 TDP1 no CPT: qHTS for Inhibitors of human tyrosyl-DNA phosphodiesterase 1 (TDP1): qHTS in cells in absence of CPT; 420,000 tested, 15% active; AID 686978, 2013; DT40 Tdp1-/- hTDP1 cells, no CPT, ATP luminescence, 48 h; Potency, µM (highest dose often 46.2 µM), inactives show at the highest dose activity change, negative = growth inhibition, actives largely listed as inhibitors; also: potency is read from the fitted curve at half-maximal effect; % is scaled to controls: 0 for no effect and ±100 for the full control effect; nearly all actives have a fitted effect of over 55% in size
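Growth of hTDP1-complemented DT40 Tdp1-knockout cells is measured by ATP luminescence after at least 48 hr compound exposure at 37 °C, with DMSO substituting for the 20 nM CPT used in the parallel screen.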
TDP1 inh: TDP1 (human) enzyme inhibition. Q9NUW8. recombinant TDP1, AlphaScreen DNA substrate cleavage. Potency, µM (highest dose often 130 µM), without a hit: top-dose activity change, negative = inhibition, hits mostly inhibitors. 350,000 tested, 0.28% active. AID 485290; also: potency is read from the fitted curve at half-maximal effect; % is scaled to controls: 0 for no effect and ±100 for the full control effect; nearly all actives have a fitted effect of over 40% in size
Target sequence (Q9NUW8 whole entry, looked up): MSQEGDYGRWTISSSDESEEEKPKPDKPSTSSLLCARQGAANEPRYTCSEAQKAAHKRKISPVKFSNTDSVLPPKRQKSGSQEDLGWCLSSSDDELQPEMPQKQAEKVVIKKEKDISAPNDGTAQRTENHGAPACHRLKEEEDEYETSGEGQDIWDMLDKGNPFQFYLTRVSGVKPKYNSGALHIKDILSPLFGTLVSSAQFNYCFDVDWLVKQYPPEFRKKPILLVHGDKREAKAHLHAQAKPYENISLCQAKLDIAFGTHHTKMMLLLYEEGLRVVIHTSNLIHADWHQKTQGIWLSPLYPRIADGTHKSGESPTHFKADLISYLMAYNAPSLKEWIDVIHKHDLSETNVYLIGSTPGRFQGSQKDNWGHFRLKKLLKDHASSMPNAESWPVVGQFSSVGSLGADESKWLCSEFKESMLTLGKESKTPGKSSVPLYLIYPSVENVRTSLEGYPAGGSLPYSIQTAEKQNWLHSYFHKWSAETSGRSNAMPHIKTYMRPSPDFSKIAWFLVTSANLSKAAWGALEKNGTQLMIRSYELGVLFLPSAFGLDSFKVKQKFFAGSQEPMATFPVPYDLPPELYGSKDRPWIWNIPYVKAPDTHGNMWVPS
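Signal: AlphaScreen proximity between streptavidin donor and anti-FITC acceptor beads on intact substrate. Reaction: Tdp1 1 nM, substrate 15 nM final, 5 min RT after 15 min compound preincubation.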
HepG2 viability: counter-screen for TGF-b inhibitors: cytotoxicity in HepG2 cells; Potency, µM (highest dose often 46.1 µM), inactives show at the top dose activity change, negative = cytotoxicity, most hits filed as cytotoxic; 410,000 tested, 0.76% active; HepG2 CAGA-GFP viability, ATP luminescence, 18 h; also: potency is read from the fitted curve at half-maximal effect
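HepG2 CAGA-GFP cells (1000/well, DMEM with 1% FBS) received compound, then TGF-beta at 500 pg/mL final, and were incubated 18 hours at 37 degrees C. Viability was read by CellTiter-Glo luminescence. Media-only wells were set as complete cell-killing and DMSO as no toxicity.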
TGFb inhibitor: TGF-b pathway inhibition | HepG2 CAGA-GFP TGF-b/SMAD3 reporter, GFP fluorescence, 18 h; TGF-beta stimulated, 500 pg/mL final | Potency, µM (series often up to 46.1 µM), without a hit: at the highest dose activity, negative = inhibition, actives largely listed as inhibitors | 410,000 tested, 1.2% active; also: potency is read from the fitted curve at half-maximal effect; % is scaled to controls: 0 for no effect and ±100 for the full control effect; nearly all actives have a fitted effect of over 65% in size
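Cell-based qHTS in HEPG2 carrying a CAGA-GFP Smad reporter; compounds added before 500 pg/mL final TGF-beta, 18 h incubation at 37 degrees C, GFP fluorescence quantified per cell by imaging cytometry.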
IL-1B inflam inh: inhibitors of inflammasome signaling (IL-1 beta secretion); THP-1 LPS/ATP IL-1B secretion, AlphaLISA, 16 h; active compounds read low; activity change, % at 57.5 µM; 360,000 tested, 4.7% active; AID 743279; in the data active = activity change below about -50%; inconclusive = mostly about -30% to -49%; also: % is scaled to controls: 0 for no effect and ±100 for the full control effect
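THP-1 cells pretreated 1 hr with compounds (up to 57.5 uM final), then stimulated with LPS (250 ng/mL final) plus ATP (1.25 mM final); secreted IL-1B measured by AlphaLISA after 16 hr, decreased signal indicating inhibition.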
TDP1 cell CPT: growth inhibition of DT40 Tdp1-/-;hTDP1 cells with camptothecin (screen for TDP1 inhibitors); chicken DT40 Tdp1-/-;hTDP1 cells + 20 nM CPT, ATP luminescence, 48 h; Potency, µM (top dose mostly 46.2 µM), inactives show at the top dose activity change, negative = growth inhibition, most hits filed as inhibitors; 420,000 tested, 12% active; AID 686979; also: potency is read from the fitted curve at half-maximal effect; % is scaled to controls: 0 for no effect and ±100 for the full control effect; nearly all actives have a fitted effect of over 55% in size
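Chicken DT40 Tdp1-/- cells complemented with human TDP1, 400 cells/well, exposed to compounds plus 20 nM camptothecin for at least 48 h at 37 C; viability read as ATP content by CellTiter-Glo luminescence.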
Active calls of the source: *; [ ] = another dose, or the depositor's remark. Unless noted, calls follow the shape of the dose curve; as a rule, active = well fitted curve in the direction sought with a large enough effect; inconclusive = small, poorly fitted or top-dose-only effect, or another doubt; inactive = no such curve, though single readings can be large; an effect the other way counts as inactive or inconclusive.

`O=C(CSc1nc(-c2ccccc2)[nH]c1-c1ccccc1)Nc1ccc2c(c1)OCCO2` gave DT40 TDP1 no CPT 9.2µM*, TDP1 inh 10%, HepG2 viability 10µM*, TGFb inhibitor inconclusive and TDP1 cell CPT 10µM*.
`O=C1COc2ccc(S(=O)(=O)N3CCc4ccccc43)cc2N1` gave DT40 TDP1 no CPT -1%, TDP1 inh 6%, HepG2 viability -19%, TGFb inhibitor -7%, IL-1B inflam inh 2 and TDP1 cell CPT inconclusive.
COc1cccc(NC(=O)CN(C)C(=O)C(C)Sc2ccccc2)c1 (configuration not stated) was read as DT40 TDP1 no CPT inconclusive, TDP1 inh -2%, HepG2 viability 2%, TGFb inhibitor -23%, IL-1B inflam inh 5 and TDP1 cell CPT -10%.
`CCN(c1ccccc1)S(=O)(=O)c1ccc(OC)c(NC(=O)CNCCc2ccccc2)c1` gave DT40 TDP1 no CPT 21µM*, TDP1 inh -8%, HepG2 viability -1%, TGFb inhibitor -26%, IL-1B inflam inh inconclusive and TDP1 cell CPT 26µM*.
Screening O=C(Nc1cccnc1)C1CCCN(S(=O)(=O)c2ccccc2)C1 (configuration not stated) returned DT40 TDP1 no CPT -19%, TDP1 inh 4%, HepG2 viability 11%, TGFb inhibitor -10%, IL-1B inflam inh 14 and TDP1 cell CPT -22%.
For CC(=O)c1ccc(C(=O)NCc2nc(-c3ccccc3NC(=O)c3cc(C)oc3C)oc2C)cc1 the results were DT40 TDP1 no CPT -7% and TDP1 cell CPT -1%[9.04 µM].
For COc1ccc(CCNC(=O)C2CCC(=O)N(C3CC3)C2)c(OC)c1 (configuration not stated) the results were DT40 TDP1 no CPT 1%, TDP1 inh 3%[56.1 µM], HepG2 viability -65%, TGFb inhibitor 0%, IL-1B inflam inh 3 and TDP1 cell CPT 0%.
Screening CCSc1ccc([C@@H]2[C@H]3C(=O)N(C)C(=O)[C@H]3[C@]3(C(=O)OC)CCCCN23)cc1 returned DT40 TDP1 no CPT 16µM*, TDP1 inh 1%, HepG2 viability -15%, TGFb inhibitor inconclusive, IL-1B inflam inh 20 and TDP1 cell CPT inconclusive.
Screening CCOC(=O)C1CCCN(CCC(C)c2ccccc2)C1 (configuration not stated) returned DT40 TDP1 no CPT -1%, TDP1 inh 5%, HepG2 viability 9%, TGFb inhibitor -10%, IL-1B inflam inh 20 and TDP1 cell CPT -4%.
For O=C1C(=O)N(CNc2ccccn2)c2ccccc21 the results were DT40 TDP1 no CPT 1.6µM*, TDP1 inh 2%, HepG2 viability -7%, TGFb inhibitor 0%, IL-1B inflam inh 62 and TDP1 cell CPT 2.1µM*.
Screening O=C(COc1ccc2ccc(=O)oc2c1)NCCN1CCOCC1 returned DT40 TDP1 no CPT 0%, HepG2 viability -3%, TGFb inhibitor -11%, IL-1B inflam inh -6 and TDP1 cell CPT 20%.
Screening COc1ccc(Cn2c(C(=O)O)c(CNCc3ccc(OC)cc3OC)c3ccc(C)cc32)cc1 returned DT40 TDP1 no CPT 9.2µM*, TDP1 inh 6%, HepG2 viability 2%, TGFb inhibitor -11% and TDP1 cell CPT 15µM*.
Screening Cn1c(=O)n(CCCO)c(=O)c2c1nc1n2CCCN1Cc1ccccc1 returned DT40 TDP1 no CPT -28%, TDP1 inh 3%, HepG2 viability -8%, TGFb inhibitor -23%, IL-1B inflam inh 7 and TDP1 cell CPT -20%.
For NC(=O)c1cccc(Nc2nc(C(N)COCc3ccccc3)cs2)n1 (configuration not stated) the results were DT40 TDP1 no CPT inconclusive, HepG2 viability -21%, TGFb inhibitor -24%, IL-1B inflam inh -26 and TDP1 cell CPT 18µM*.
`CCS(=O)(=O)N1Cc2cc(C(=O)NCC3CC3)nc(-c3cccc(-c4cccnc4)c3)c2[C@@H]1CCO` gave DT40 TDP1 no CPT 26µM*, IL-1B inflam inh -5 and TDP1 cell CPT inconclusive.
Cn1ccc2c(-c3cccc(C=O)c3F)cc3c(c21)C1CCC3C1 (configuration not stated) was read as DT40 TDP1 no CPT inconclusive, HepG2 viability 0%, TGFb inhibitor -33%, IL-1B inflam inh inconclusive and TDP1 cell CPT inconclusive.
Cc1ccc(/C(N)=N/OC(=O)c2cccs2)cc1 was read as DT40 TDP1 no CPT 21µM*, TDP1 inh 0%, HepG2 viability -8%, TGFb inhibitor -10%, IL-1B inflam inh -4 and TDP1 cell CPT 23µM*.
Screening COc1ccc(Nc2nc3ccccc3n3nnnc23)cc1 returned DT40 TDP1 no CPT inconclusive, TDP1 inh 1%, HepG2 viability -16%, TGFb inhibitor 20%, IL-1B inflam inh 4 and TDP1 cell CPT 5%.
For COc1ccc2c(c1)C(CC(C)=O)N(c1ccc(-c3cccs3)cc1)C(c1ccsc1)=C2 (configuration not stated) the results were DT40 TDP1 no CPT 4.6µM*, IL-1B inflam inh -1 and TDP1 cell CPT 3.7µM*.
`Cc1cc(C)n2cc(CSc3nnc(-c4ccccc4)c(-c4ccccc4)n3)nc2n1` gave DT40 TDP1 no CPT 23µM*, HepG2 viability -3%, TGFb inhibitor -7%, IL-1B inflam inh 0 and TDP1 cell CPT 21µM*.
`CC1CCN(C(=O)c2cnn(-c3cccc(Cl)c3)c2C2CCN(C(=O)OC(C)(C)C)CC2)CC1` gave DT40 TDP1 no CPT inconclusive, TDP1 inh 0%, HepG2 viability 5%, TGFb inhibitor inconclusive and TDP1 cell CPT 21µM*.
For Cc1cc(C(=O)Nc2c(C)nc3ccccn3c2=O)ccc1[N+](=O)[O-] the results were DT40 TDP1 no CPT -18%, TDP1 inh 5%, HepG2 viability 7%, TGFb inhibitor 25% and TDP1 cell CPT -29%.
For O=C(CSc1ccccn1)Nc1ccc2c(c1)OCCO2 the results were DT40 TDP1 no CPT -27%, TDP1 inh 1%, HepG2 viability 0%, TGFb inhibitor 13%, IL-1B inflam inh -8 and TDP1 cell CPT 15%.
`Cc1cc(C)nc(SCCCNCc2ccc(Br)cc2)n1` gave DT40 TDP1 no CPT 21µM*, HepG2 viability -10%, TGFb inhibitor inconclusive, IL-1B inflam inh -4 and TDP1 cell CPT inconclusive.

From PubChem BioAssay
